Compounds with a hit are over-represented: about 7.9% of the library has one in this group of screens.
Lassa entry inh: blocks Lassa virus binding to or entry into cells. Potency, µM (doses to about 37.9 µM), without a hit: at the top dose activity change, negative = inhibition, hits mostly inhibitors. AID 540256. Lassa virus pseudotype entry inhibition, cell reporter. actives 1.2% (n = 300,000); calls by dose curve; tested in HEK293 cells; further: potency means the concentration at half of the fitted maximal effect; nearly all actives have a fitted effect of over 50% in size
FMDV antiviral: blocks foot and mouth disease virus. Potency, µM (titrated, usually from 57.9 µM), for the others: at the top dose activity change, negative = inhibition, actives largely listed as inhibitors. actives 1.2% (n = 410,000). AID 1159524. FMDV antiviral cell-based qHTS; calls by dose curve; tested in HEK293T cells; further: read-out not given here; potency means the concentration at half of the fitted maximal effect; nearly all actives have a fitted effect of over 45% in size
HCMV antiviral: blocks human cytomegalovirus replication; HFF cells, HCMV-luciferase reporter, 72 h; hits give low values; activity change, negative = inhibition, % at 57.5 µM; actives 4.5% (n = 410,000); AID 1259415; in the data active means activity change below about -60%; inconclusive means no clear call, values can overlap the other calls; inactive means above about -39%
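Screen run at 2 compound doses on HFFs infected with reporter HCMV, MOI 1 PFU/cell. Luciferase activity from cell lysates at 72 h post infection gave inhibition relative to buffer-only and Salinomycin wells.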
MARV entry inh: inhibitors of Marburg virus binding or cell entry; Marburg virus pseudotyped entry inhibition, cell reporter; Potency, µM (doses to about 37.8 µM), without a hit: at the top dose activity change, negative = inhibition, usual class: inhibitors; actives 1.8% (n = 300,000); calls by dose curve; tested in HEK293 cells; further: potency means the concentration at half of the fitted maximal effect
HCV inhibitor: HCV inhibition | Potency, µM (series often up to 41.8 µM), inactives show at the top dose activity change, negative = inhibition, most hits filed as inhibitors | Huh7.5.1 HCVcc-Cre infection, luciferase reporter, 44 h | AID 651820 | actives 3.4% (n = 340,000); active means well fitted inhibition curve with a large enough effect; inconclusive means small, poorly fitted or top-dose-only effect, or another doubt; inactive means no such curve, though single readings can be large or run the other way; further: potency means the concentration at half of the fitted maximal effect
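Reporter virus HCVcc-Cre (~0.5 moi) infects cells exposed to compound; seeding density 1,000 cells/well with 4 h settling beforehand. Luminescence, 15 sec read, taken 44 h post-infection following a 15 min RT substrate incubation.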
Numbers without * were called inactive; u = inconclusive; x = no result shown; [ ] = remark or other dose. On the % scale 0 is the no-effect control and ±100 the full control effect.

SMILES	Lassa entry inh	FMDV antiviral	HCMV antiviral	MARV entry inh	HCV inhibitor
Cc1ccc(C(C#N)c2ccc3c(C(F)(F)F)cc(C(F)(F)F)nc3n2)cc1 (stereo not given)	u	u	-99.1*	-12.0%	10µM*
Cc1ccc(C)c(C(=O)OCC(=O)Nc2cccc(S(=O)(=O)N3CCCCC3)c2)c1	x	u	u	x	10µM*
C[n+]1ccccc1/C=C/c1ccc(F)c(F)c1	9.6%[46.1 µM]	-3.4%	u	u	7.1%
CN(C(=O)CSCC(=O)O)C1CCCCC1	1.4%	-26.2%	-23.4	u	13.8%
COc1cc(NC(=O)Nc2ccccc2)c(OC)cc1NC(=O)CN1CCCCC1	-25.4%	7.0%	-3.2	u	11.2µM*
O=C1c2ccccc2C(=O)N1CSc1nnc2c3ccccc3n(CCc3ccccc3)c2n1	4.2%	u	x	27.0%	9.4%
CCOCc1c(C(=O)N2CCN(CC(=O)Nc3ccc(F)cc3)CC2)oc2ccccc12	0.4%	-4.0%	10.8	6.1%	-9.7%
c1ccc(CCn2c3ccccc3c3nnc(SCc4ccc5nonc5c4)nc32)cc1	5.8µM*	u	-81.5*	3.26µM*	u
CCOc1ccc(CCNC(=O)CCn2ccc3cc(S(=O)(=O)N4CCCC4)ccc32)cc1	x	-28.9%	-7.5	x	12.6µM*
COc1cc(Cl)c(C)cc1NC(=O)c1ccccc1NC(=O)CN1CCN(c2ccccn2)CC1	x	-29.1%	-95.2*	x	u
CCCCc1nc(NCCNC(=O)c2ccco2)c(C#N)c2c1CSC(C)(C)C2	3.2%	u	16.4	-14.6%	11.2µM*
CC(Nc1cc(N2CCN(C(=O)C(C)(C)C)CC2)ccc1[N+](=O)[O-])c1ccccc1 (stereo not given)	23.1µM*	u	-39.1	u	u
Nc1ccc(C(=O)OCc2nc3ccccc3s2)cc1	7.1%[46.1 µM]	17.8%	15.2	u	4.3%
CCOc1ccc(NC(=O)CSc2nc3nc(C)c(Cc4ccccc4)c(C)n3n2)cc1	19.6%[46.1 µM]	-12.1%	-21.4	x	x
Cc1ncc2c(c1CNC(=O)c1ccc3c(c1)OCO3)CCN(C(=O)c1ccc3ccccc3c1)C2	x	-9.2%	x	x	x
CC(=O)Nc1cc(-c2cccc(C(=O)NCCN(C)C)c2)cn2c(-c3cccc(C(F)(F)F)c3)cnc12	x	-20.6%	-99.6*	x	x
CCOC(=O)[C@]12Cc3cc(N(C)C)ccc3[C@H]1N(Cc1ccccc1)C(=O)c1ccccc12	x	0.0%	-26.1	x	11.2µM*
CCOC(=O)CSc1nc2c([nH]c3ccccc32)c(=O)n1C	u	0.0%	133.2	1.2%	4.2%
CC(=O)OC1C(=O)[C@@]2(C)C(O)CC3OC[C@]3(OC(C)=O)C2C(OC(=O)c2ccccc2)[C@]2(O)CC(OC(=O)C(O)C(NC(=O)c3ccccc3)c3ccccc3)C(C)=C1C2(C)C (stereo not given in full)	x	-3.9%	x	x	x
CN(C)CCNC(=O)c1cccc(-c2cnc3c(NC=O)cc(-c4cccc(F)c4)cn23)c1	x	-5.6%	-87.4*	x	x
O=C(c1ccc(Cl)cc1)C1CCCN(Cc2ccc(Oc3ncccn3)cc2)C1 (stereo not given)	x	u	-36.8	x	11.2µM*
COc1cccc(C(=O)OCC(=O)c2ccc(S(=O)(=O)N3CCCCC3)cc2)c1OC	1.3%	u	-99.6*	u	6.2%
CCCCCn1c(C(C)NC(=O)c2ccccc2)nc2ccccc21 (stereo not given)	20.3%[46.1 µM]	-19.0%	-9.1	-18.0%[46.1 µM]	x
COc1cc(NC(=O)c2cccs2)c(C(=O)OCC(=O)c2cc(C)n(-c3ccc(F)cc3)c2C)cc1OC	u	u	-21.9	u	-13.9%
CN(C)/C(CN1CCN(C=O)CC1)=C1\N=C(c2ccccc2)OC1=O	u	-5.9%	-60.5*	-17.1%	u
SMILES	Lassa entry inh	FMDV antiviral	HCMV antiviral	MARV entry inh	HCV inhibitor
COc1cc(OC)c2nc(-c3cc4c(c(OC)c3)OCCN(Cc3cn(C)nc3C)C4)cc(C)c2c1	x	-11.6%	x	x	x
CC(C)c1ccc(OCc2ccc(C(=O)O)o2)cc1	3.55µM*	10µM*	-10.0	3.66µM*	20.9%
CC(C)(C)OC(=O)N1CCC[C@H]1c1nnc(SCc2ccccc2)o1	u	-11.2%	-37.7	-5.5%[14.2 µM]	26.4%
O=C(Nc1ccc(-n2cccn2)cc1)C1CCCCN1Cc1cccc2c1OCO2 (stereo not given)	x	-16.3%	-68.4*	x	-10.4%
COc1ccccc1C=CC(=O)C=Cc1ccccc1OC	4.47µM*	u	-99.9*	u	u
Cc1cccc(C)c1NC(=O)COC(=O)CCc1ccc(S(=O)(=O)N2CCCCC2)cc1	-7.7%	4.7%	1.4	10.5%	37.2%
COc1ccc(-n2c(CN3CCN(c4ccccc4)CC3)nc3ccc([N+](=O)[O-])cc3c2=O)c(OC)c1	u	-8.4%	-78.5*	-15.2%[46.1 µM]	-25.3%
CC1CCCCC1NC(=O)CN1CCC(NC(=O)C(C)(C)C)CC1 (stereo not given)	x	u	21.6	x	x
O=C(CCCSc1nnnn1-c1ccccc1)c1ccc(F)cc1	x	x	x	5.8%	x
CCOC(=O)c1oc2ccc(CNCCO)c(Cl)c2c1C	-1.8%	10.3%	135.8	u	-3.3%
CC(C)c1cc(C(=O)Nc2cc(Cl)ccc2O)no1	u	44.4%	65.6	u	10µM*
NS(=O)(=O)c1ccc(NC(=S)NC(=O)c2ccc(Br)o2)cc1	u	26.1%	-28.3	-0.7%[46.1 µM]	-16.4%
CN(C)c1ccc(CNC(=O)CCCn2ccc3cc(S(=O)(=O)N4CCCC4)ccc32)cc1	u	-21.3%	-18.6	x	x
O=S1(=O)N[C@@H](Cc2ccccc2)COc2cc(Br)ccc21	8.6%[46.1 µM]	-8.9%	-21.1	0.0%	u
COc1ccc(NCc2nc3ccccc3n2CCOc2ccccc2)cc1	u	-23.8%	20.5	u	u
COc1ccc(-c2cc(C(=O)N3CCCCCC3)c3ccccc3n2)cc1	16.6%	21.5%	-14.9	-10.6%	u
CC(=O)c1c(C)[nH]c(C(=O)Nc2ccc(C)cn2)c1C	2.06µM*	-85.2%	u	2µM*	3.0%
S=C(NCCSCc1ccc(Cl)cc1Cl)Nc1ccccc1	u	u	-62.0*	u	u
COc1ccc(CN2CC(C(=O)NCc3ccc4c(c3)OCO4)CC2=O)cc1 (stereo not given)	0.1%	-10.9%	-14.0	-15.3%	-14.6%
Nc1ccc(C(=O)OCC2=NC3C=c4ccccc4=CC3=N2)cc1 (stereo not given)	x	x	x	1.64µM*	x
CN(C)C(=O)COC(=O)/C=C/c1cn(-c2ccccc2)nc1-c1cccs1	9.3%	-0.4%	-14.0	-26.8%[46.1 µM]	-18.8%
[O-]c1ccccc1-[n+]1c(-c2ccccc2)cc(-c2ccccc2)cc1-c1ccccc1	x	28.2µM*	-97.0*	x	6.31µM*
COc1cccc(CSc2nc3n(n2)C(c2cccs2)C(C(=O)Nc2ccccc2C)=C(C)N3)c1 (stereo not given)	-6.1%[46.1 µM]	-7.7%	-11.3	x	x
